# Screens (PubChem)
# HP1b binding inh: HTS for Inhibitors of HP1-beta Chromodomain Interactions with Methylated Histone Tails; Chromobox protein homolog 1 (Homo sapiens), P83916; AlphaScreen HP1-beta / biotin-H3K9me3 peptide binding; Potency, µM (top dose mostly 114 µM), usual class: inhibitors; 0.56% of 390,000 active; further: nearly all actives have a fitted effect of over 70% in size
#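 AlphaScreen: HP1-beta (50 nM) preformed 30 min with biotin-H3(1-18)K9me3 peptide (50 nM) in PBS pH 7.4, 0.01% Tween-20. Compound added for 30 min at RT, then streptavidin donor/nickel chelate acceptor beads (10 ug/mL) for 30 min.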
# L3MBTL1 inh: qHTS Assay for the Inhibitors of L3MBTL1; AlphaScreen L3MBTL1–H3K9me1 peptide binding; 0.66% of 230,000 active; AID 485360, 2010; Potency, µM (highest dose often 57.1 µM), usual class: inhibitors; further: nearly all actives have a fitted effect of over 60% in size
# Target sequence (Q9Y468 whole entry, looked up): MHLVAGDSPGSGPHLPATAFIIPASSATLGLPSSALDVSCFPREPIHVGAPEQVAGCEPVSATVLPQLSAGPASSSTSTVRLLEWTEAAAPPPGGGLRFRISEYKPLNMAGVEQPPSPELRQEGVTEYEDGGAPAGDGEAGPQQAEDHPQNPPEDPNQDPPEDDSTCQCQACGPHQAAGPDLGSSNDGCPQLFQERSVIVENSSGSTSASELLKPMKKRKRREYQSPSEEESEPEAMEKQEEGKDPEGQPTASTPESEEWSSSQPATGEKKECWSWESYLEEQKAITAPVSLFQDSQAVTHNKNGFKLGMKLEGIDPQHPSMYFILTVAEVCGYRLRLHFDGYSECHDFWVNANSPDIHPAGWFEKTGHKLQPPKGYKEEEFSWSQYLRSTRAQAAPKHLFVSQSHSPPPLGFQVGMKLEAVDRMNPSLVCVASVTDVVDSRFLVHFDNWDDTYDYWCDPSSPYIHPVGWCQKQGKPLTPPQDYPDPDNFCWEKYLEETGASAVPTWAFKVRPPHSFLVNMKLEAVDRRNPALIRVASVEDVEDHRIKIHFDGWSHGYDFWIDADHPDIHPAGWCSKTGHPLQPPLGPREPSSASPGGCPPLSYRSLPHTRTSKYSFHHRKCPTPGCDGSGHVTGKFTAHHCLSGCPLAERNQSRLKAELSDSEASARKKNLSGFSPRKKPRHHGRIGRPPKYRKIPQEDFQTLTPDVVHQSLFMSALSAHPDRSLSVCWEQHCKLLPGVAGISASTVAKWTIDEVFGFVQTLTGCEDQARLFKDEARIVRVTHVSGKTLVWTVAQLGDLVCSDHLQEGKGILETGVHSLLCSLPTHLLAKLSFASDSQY
#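 First, the protein-peptide complex forms for 30 min at room temperature (L3MBTL1 50 nM, biotinylated H3K9me1 peptide 75 nM). Next, compounds are pin-transferred and incubated 30 min. Finally, AlphaScreen beads are added and read after 30 min.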
# G9a inh: qHTS Assay for Inhibitors of Histone Lysine Methyltransferase G9a; Potency, µM (highest dose often 102 µM), actives largely listed as inhibitors; G9a H3K9 monomethylation, AlphaScreen, 2 h; 8.8% of 350,000 active; Histone-lysine N-methyltransferase EHMT2 (Homo sapiens), Q96KQ7; further: nearly all actives have a fitted effect of over 75% in size
#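 G9a (20 nM) was preincubated 15 min with compound, then reacted 2 h at room temperature with 500 nM biotin-H3K9 peptide and 20 µM SAM. Monomethyl-H3K9 detected by AlphaScreen using anti-H3K9me1 antibody.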
# BAZ2B inh: qHTS Assay for Inhibitors of BAZ2B; Bromodomain adjacent to zinc finger domain protein 2B (Homo sapiens), Q9UIF8; AlphaScreen BAZ2B-H3K14Ac peptide displacement; Potency, µM (top dose mostly 114 µM), usual class: inhibitors; 4.4% of 360,000 active; AID 504333, 2011; further: nearly all actives have a fitted effect of over 60% in size
#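 BAZ2B (50 nM) with biotin-H3(5-23)K14Ac peptide (50 nM) in PBS pH 7.4, 0.01% Tween-20, preformed 30 min, then compound 30 min at room temperature; top concentration 110uM. AlphaScreen streptavidin donor/nickel chelate acceptor beads (10 ug/mL final), 20 min dark, signal read.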
# JMJD2A Tudor inh: qHTS Assay for Inhibitors of JMJD2A-Tudor Domain. Lysine-specific demethylase 4A (Homo sapiens), O75164. Potency, µM (titrated, usually from 114 µM), usual class: inhibitors. AID 504339, 2011. 4.4% of 390,000 active. AlphaScreen JMJD2A-Tudor / H3K4me3 peptide binding; further: nearly all actives have a fitted effect of over 50% in size
# Sfp PPTase inh: qHTS Assay for Inhibitors of Bacillus subtilis Sfp phosphopantetheinyl transferase (PPTase); 4'-phosphopantetheinyl transferase ffp (Bacillus subtilis), Q9F4F7; Potency, µM, most hits filed as inhibitors; Biochemical Sfp PPTase activity, qHTS; 3.5% of 310,000 active; AID 1490, 2009;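 further: the enzyme is Sfp with the accession as filed and its product quenches rhodamine fluorescence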
#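 Fluorescence-quenching assay with 15 nM Sfp, 5 uM rhodamine-CoA and 12.5 uM BHQ-2-labelled ybbR peptide in pH 7.6 Hepes/MgCl2 buffer. Enzyme was pre-incubated with compound for 15 min at room temperature. Rate was taken from the 30-min fluorescence change (525/598 nm).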
# Hits are given with their value; . = inactive; ? = inconclusive; / = no result given; ! = not confirmed by another sample; [ ] = another dose, or the depositor's remark. A selection: hits, their analogues and other compounds. The true share with any hit is near 12%. The call rests on the fitted dose curve; in most records, active means well fitted curve in the direction sought with a large enough effect; inconclusive means small, poorly fitted or top-dose-only effect, or another doubt; inactive means no such curve, though single readings can be large; an effect the other way counts as inactive or inconclusive.
SMILES,HP1b binding inh,L3MBTL1 inh,G9a inh,BAZ2B inh,JMJD2A Tudor inh,Sfp PPTase inh
CC(C)Nc1nc(-c2ccncc2)nc(-c2ccccc2)c1C#N,.,/,.,.,.,.
CC(C)c1onc(-c2c(Cl)cccc2Cl)c1COc1ccc(/C=C/c2cccc(C(=O)O)c2)c(Cl)c1,/,/,/,/,/,.
Cc1ccc(C)c(CSc2nc3ccncc3n2CC(=O)Nc2ccc(N(C)C)cc2)c1,.,/,5µM,?,?,/
Cc1c(NC(=O)c2cc(-c3ccc(F)cc3)on2)c(=O)n(-c2ccccc2)n1C,.,/,.,.,79.4µM!,.
CCc1ccc(-c2nc(SCC(=O)NC3CCS(=O)(=O)C3)n[nH]2)cc1 (centres undefined),.,.,.[0.501 µM],.,.,/
O=C(c1ccccc1)[C@@H]1O[C@H]1c1ccc(-c2ccccc2)cc1,/,/,/,/,/,.
O=c1c2cc(O)c(O)cc2oc2cc(O)c(C3OC(CO)C(O)C(O)C3O)c(O)c12 (centres undefined),?,3.16µM,2.82µM,12.6µM,7.94µM,.
N#C/C(=N\Nc1cccc([N+](=O)[O-])c1)C(=O)c1ccc(Br)cc1,?,.,45µM,40µM,40µM,.
COc1cc(/C=N/Nc2ccc(Cl)c(C(=O)O)c2)ccc1OC(=O)c1ccccc1F,.,/,39.8µM,?,?,.
O=C(Nc1nnc(S(=O)(=O)N2CCOCC2)s1)c1ccccc1Br,.,.,79µM,.,.,.
O=C(Cc1ccc2c(c1)CCCC2)Nc1ccccc1Br,.,.,45µM,.,.,.
CCc1ccc(-n2c(C)n[nH]c2=S)cc1,.,.,.,.,3.5µM,.
CCOC(=O)C(NC(C)=O)(Nc1ccc(F)cc1)C(F)(F)F (centres undefined),.,.,.,.,.,.
COc1ccc(N/C=C2\C(=O)CCc3c2oc2cc(Cl)c(O)c(Cl)c32)cc1,.,.,39.8µM,.,.,.
COc1ccccc1C(=O)NNC(=O)C(=O)N1CCCCC1,.,/,/,?,?,.
CCC1CN(C(=O)N2CCC(C(=O)NCCc3cc(OC)ccc3OC)CC2)c2ccccc2O1 (centres undefined),.,/,.,.,?,/
O=C(NCc1ccccc1)[C@@H]1C[C@H]1[C@@H](NP(=O)(c1ccccc1)c1ccccc1)c1ccccc1,.,.,.,.,.,.
CCC/C=C1/CCCOC(C(=O)NCc2ccc(C)o2)(C(F)(F)F)C1 (centres undefined),.,.,/,/,.,56.2µM
CC(C)(C)NC(=S)NC(=O)C12CC3CCC(CC(C3)C1)C2,.,.,.,.,89.1µM,.
Oc1c(C(Nc2ccccn2)c2cccnc2)cc(Cl)c2cccnc12 (centres undefined),.,?,28.2µM,11.2µM,39.8µM,.
CNC[C@H](O)[C@H](O)[C@H](O)[C@H](O)CO,/,/,.[21.5 µM],/,/,.
O=C(Nc1cc([N+](=O)[O-])ccc1O)NC1CCS(=O)(=O)C1 (centres undefined),.,.,16µM,.,.,/
O=C(Nc1nnc(-c2ccc(Br)cc2)o1)c1ccco1,.,.,.,79.4µM,?,/
COCCCN=Cc1c(C)[nH]n(-c2ccc(Br)cc2Br)c1=O,.,/,50µM,/,.,.
CCc1cccc(NC(=O)C2CCCN2S(=O)(=O)c2ccccc2C(F)(F)F)c1 (centres undefined),.,.,.,.,.,/
SMILES,HP1b binding inh,L3MBTL1 inh,G9a inh,BAZ2B inh,JMJD2A Tudor inh,Sfp PPTase inh
CCn1nc(C)cc1C(=O)N1CCCC(Nc2ccc(C(C)C)cc2)C1 (centres undefined),.,/,50µM,?,.,.
O=C(c1ccco1)N1CCC(c2nc3c(nnn3Cc3c(Cl)cccc3Cl)c(=O)[nH]2)CC1,.,/,?,.,.,.
O=C1C=CC(=O)c2c(O)c(N3CCN(CCOCCO)CC3)c(Br)c(O)c21,8.9µM,/,/,/,56µM,/
O=C(NC(=S)Nc1ccccc1C(=O)O)c1cncc(Br)c1,?,.,2µM,.,?,10µM
Cc1n[nH]c(=O)n1-c1cccc(C(F)(F)F)c1,.,.,.,.,.,.
COc1ccc(NC(=S)NCCN2CCC(C)CC2)cc1Cl,.,.[2.29 µM],11.2µM,.,.,2.51µM
COc1cc(OC)cc(C(=O)NNC(=S)NC2CC2)c1,.,.,56µM,.,.,.
O=C(N/N=C/c1cn(-c2ccccc2)nc1-c1cc2ccccc2o1)c1ccncc1,.,.,.,.,.,.
CC1=NOC(=O)/C1=C/c1ccc(O)c(Br)c1,.,/,44.7µM,56.2µM,.,.
O=C(Cc1cccs1)N1CCN(c2ccc(F)cc2)CC1,.,.,.,.,.,.
Cc1cnc(CNc2ccnc(-c3cccc(C#N)c3)n2)cn1,/,/,.[0.501 µM],/,/,.
COc1cc(CNCCc2ccccc2)ccc1OCc1ccc(Cl)nc1,.,/,.[12.7 µM],.,.,.
CC1=NN(c2ccccc2)C(=O)/C1=C\c1cc(C)n(C)c1C,.,?,?,?,.,.
COC(=O)c1ccc(/C=C/C(=O)c2ccc(OC)cc2)cc1,.,.,.,.,100µM,.
Cc1ccc(NC(=S)N(CCCN2CCOCC2)Cc2ccccn2)cc1,.,.,.,.,.,.
Cc1ccnc(NC(=O)CSc2nnc3c(n2)[nH]c2ccccc23)c1,/,.,?,.,/,.
CC(C)C(NC(=O)c1ccc(F)cc1)C(=O)N1CCN(c2ccccn2)CC1 (centres undefined),.,.,/,/,.,/
O=C(NC(=S)Nc1ccc(Cl)c(C(=O)O)c1)c1cccc(COc2ccccc2)c1,.,/,.,.,?,?
O=C(Nc1ccc(OC(F)F)cc1)c1cc(S(=O)(=O)N2CCCCC2)ccc1N1CCOCC1,.,.,15.8µM,.,.,/
COc1ccc(/C=N/Nc2cc(N(C)C)nc(N(C)C)n2)cc1,?,.,4.47µM,50.1µM,?,.
COc1ccc(Cl)cc1NC(=S)Nc1cccc(C)c1,.,.,.,.,.,.
CCOC(=O)c1c(C)[nH]c(O)c1C=Nc1ccc(C(F)(F)F)cc1,.,.,45µM,.,?,.
CC1Cc2ccccc2N1S(=O)(=O)c1nnc(NC(=O)c2cccc(F)c2)s1 (centres undefined),.,/,.,.,.,/
Cc1n[nH]c(=S)n1-c1ccc(Cl)cc1,.,.,?,.,2.5µM,.
Cc1cccc(NC(=O)c2ccc(C(=O)c3ccccc3)cc2)n1,.,.,7.9µM,.,.,/
O=C(NC(=S)Nc1cc([N+](=O)[O-])ccc1Cl)c1ccccc1,.,/,.[12.7 µM],.,.,56.2µM
CCOc1ccc(-n2c(SCC(=O)Nc3cc(C)on3)nc3c(c2=O)SCC3)cc1,.,/,.,.,.,.
CC(=O)c1cccc(NCC(=O)c2ccc(C)c([N+](=O)[O-])c2)c1,.,/,35µM,.,.,18µM
COC(=O)c1[nH]c2cc(OC)c(OC)cc2c1NC(=O)CN1CCN(Cc2ccccc2)CC1,/,.,.,.,/,.
COCCNC(=O)C(OC(=O)c1ccco1)c1ccc(OC)cc1 (centres undefined),.,/,/,/,.,/
